# Laboratory results reported in PubChem BioAssay (NCI).
# This is part of a sample that, as a whole, favours compounds with a hit. Of some 83,000 tested, about 20% had one in any assay.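 Activity criterion: percent growth below 10, measured after cells in 96-well plates were exposed to a single compound concentration for 48 hours.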 Values without a mark were called inactive. The source made the active and inactive calls.
# How the values were obtained:
# Assay in all cases: NCI-60 one-dose screen, 48 h (100 = growth as untreated, 0 = no growth, -100 = all killed)
# Conditions in all cases: 10 µM unless noted
# NCI-H23 lung = test system: NCI-H23 lung
# NCI-H226 lung = test system: NCI-H226 lung
# NCI-H322M lung = test system: NCI-H322M lung
# HOP-62 NSCLC = test system: HOP-62 NSCLC
# NCI-H460 lung = test system: NCI-H460 lung
# A549/ATCC NSCLC = test system: A549/ATCC NSCLC
# 786-0 renal = test system: 786-0 renal
# COLO 205 colon = test system: COLO 205 colon
# DU-145 prostate = test system: DU-145 prostate
# K-562 leukemia = test system: K-562 leukemia
# MALME-3M melanoma = test system: MALME-3M melanoma
# MDA-MB-231 breast = test system: MDA-MB-231 breast
# RXF 393 renal = test system: RXF 393 renal
# SF-268 CNS = test system: SF-268 CNS
# SF-295 CNS = test system: SF-295 CNS
# SF-539 CNS = test system: SF-539 CNS
# UACC-257 melanoma = test system: UACC-257 melanoma
# M14 melanoma = test system: M14 melanoma
Structure (SMILES),growth (NCI-H23 lung),growth (NCI-H226 lung),growth (NCI-H322M lung),growth (HOP-62 NSCLC),growth (NCI-H460 lung),growth (A549/ATCC NSCLC),growth (786-0 renal),growth (COLO 205 colon),growth (DU-145 prostate),growth (K-562 leukemia),growth (MALME-3M melanoma),growth (MDA-MB-231 breast),growth (RXF 393 renal),growth (SF-268 CNS),growth (SF-295 CNS),growth (SF-539 CNS),growth (UACC-257 melanoma),growth (M14 melanoma)
CC(C)OCC1CO1 (stereo not given),110%,101%,100%,102%,97.7%,106%,113%,104%,114%,109%,86.8%,107%,119%,99.9%,78.2%,95.1%,102%,102%
COc1ccc(C(=O)NCCNc2nccc(-c3c(-c4ccc(F)cc4)nc4sccn34)n2)cc1,70.7%,54.8%,68.1%,64.8%,26.1%,34%,48.9%,47%,59.1%,59.5%,76%,62.2%,72%,59.2%,61.6%,79.1%,89%,55.6%
COc1cc(-c2nn(-c3ccc(NC(=O)c4ccc(Cl)c(C(F)(F)F)c4)cc3)cc2-c2ccncc2)ccc1Cl,18.7%,55.5%,55.9%,5.59% (active),11.9%,29%,-84.5% (active),-22.4% (active),45.2%,8.48% (active),14.9%,3.94% (active),-56.3% (active),43.8%,-33.2% (active),13%,54.2%,-44.3% (active)
CCOC1=C(Cl)C(=O)C(OCC)=C(Cl)C1=O,107%,103%,94.7%,97.6%,109%,108%,97.9%,104%,106%,82.5%,103%,103%,105%,107%,96.4%,101%,103%,110%
COc1cc([C@@H]2c3cc4c(cc3[C@H](O)[C@H]3COC[C@@H]23)OCO4)cc(OC)c1OC,91.8%,88.8%,104%,65.4%,94.4%,98.8%,78.5%,96.7%,96.7%,39.1%,43.3%,73.8%,83.1%,80.9%,56.3%,75%,75.8%,42.4%
O=C(CCC(=O)N(CCO)CCO)N(CCO)CCO,108%,105%,96%,102%,116%,105%,96.4%,98.4%,107%,96%,103%,109%,113%,108%,96.4%,101%,101%,99.5%
COc1cc(-c2nn(-c3ccc(NC(=O)Nc4ccc(Cl)c(Cl)c4)cc3)cc2-c2ccncc2)ccc1Cl,22.9%,52.6%,68.4%,47.5%,7.14% (active),25.8%,4.3% (active),20.1%,40.8%,17.2%,57.2%,43.3%,22.6%,44.3%,3.1% (active),54%,56.5%,24.5%
CCCCCCCCCCCCOC(=N)N(C)C,107%,96.2%,95%,97%,99.8%,91.7%,96.8%,100%,112%,96.3%,88.9%,104%,112%,101%,98.4%,99.4%,92.2%,106%
CCOC(=O)c1sc(NS(=O)(=O)c2ccccc2)nc1C,109%,106%,122%,-99.5% (active),109%,103%,89.4%,120%,145%,144%,120%,107%,114%,114%,133%,101%,110%,107%
COc1ccc2c(c1)cn1c3ccc(O)cc3[nH]c(=O)c21,23.3%,45.9%,41.1%,25.8%,-52.4% (active),26.8%,22.9%,4.21% (active),15.4%,-5.1% (active),62.5%,25.5%,-3.01% (active),16.9%,22.5%,-4.58% (active),51.4%,14.7%
CCCCCCC(=O)C(C)C,107%,92.3%,96.5%,93.8%,113%,97.5%,94.5%,112%,106%,94.9%,89.2%,111%,101%,105%,101%,104%,92.8%,97.2%
COC(=O)c1cc(Nc2ccc(O)c3c2C(=O)c2c([N+](=O)[O-])ccc(O)c2C3=O)cc(C(=O)OC)c1,-20.3% (active),82.5%,-2.32% (active),72.8%,55.7%,-50.2% (active),88.7%,12%,-59.1% (active),72.9%,-51.1% (active),90.4%,51.9%,55.1%,–,84%,12.1%,-66.5% (active)
O=Nc1ccc(O)c2ccccc12,-9.22% (active),101%,106%,38.4%,96.7%,41.6%,77.7%,21.9%,56.7%,12.1%,-58.5% (active),52.5%,10.9%,10.5%,62.9%,0.651% (active),-68.5% (active),-10.8% (active)
Cc1cc2cn3c4ccc(O)cc4[nH]c(=O)c3c2cc1C,25.3%,54.3%,-8.89% (active),11.7%,-81.9% (active),3.2% (active),19.1%,-63.3% (active),3.48% (active),-36.8% (active),16.4%,-11.1% (active),38.1%,15.4%,9.25% (active),12%,46.6%,-19.4% (active)
COC(=O)[C@H](Cc1cn(C)cn1)NC(=O)[C@H](CC(=O)OCc1ccccc1)NC(=O)Nc1cc(C(F)(F)F)cc(C(F)(F)F)c1,-83.9% [100 µM] (active),-52.9% [100 µM] (active),-96.7% [100 µM] (active),-100% [100 µM] (active),-62.8% [100 µM] (active),-80.9% [100 µM] (active),-92% [100 µM] (active),-93.7% [100 µM] (active),-94.5% [100 µM] (active),-60.2% [100 µM] (active),-94.4% [100 µM] (active),-93% [100 µM] (active),-81.8% [100 µM] (active),-91.4% [100 µM] (active),–,-94.6% [100 µM] (active),-94.9% [100 µM] (active),-93.6% [100 µM] (active)
CN(CCC#N)c1ccc(/C=C(\C#N)c2cccc(C(F)(F)F)c2)cc1,66.2%,65.7%,86.5%,81.7%,74%,36.3%,74.9%,49.5%,82.5%,21%,58.2%,58.8%,71.7%,81.7%,95.8%,68%,–,55.9%
